This is part of a sample that, as a whole, favours compounds with a hit. Of some 83,000 tested, about 20% had one in any assay.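 Each cell line was grown in a 96-well plate and treated with one concentration of compound for 48 hours. Values below 10 were considered active.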 A number with no mark means an inactive call. Calls of active or inactive are those of the source.
Assays:
Experiment in all cases: NCI-60 one-dose screen, 48 h (100 = growth as untreated, 0 = no growth, -100 = all killed)
Settings in all cases: 10 µM unless noted
NCI-H23 lung = test system: NCI-H23 lung
NCI-H226 lung = test system: NCI-H226 lung
NCI-H322M lung = test system: NCI-H322M lung
HOP-62 NSCLC = test system: HOP-62 NSCLC
NCI-H460 lung = test system: NCI-H460 lung
HOP-92 NSCLC = test system: HOP-92 NSCLC
NCI-H522 lung = test system: NCI-H522 lung
A549/ATCC NSCLC = test system: A549/ATCC NSCLC
COLO 205 colon = test system: COLO 205 colon
786-0 renal = test system: 786-0 renal

Row | Structure (SMILES) | growth (NCI-H23 lung) | growth (NCI-H226 lung) [%] | growth (NCI-H322M lung) | growth (HOP-62 NSCLC) | growth (NCI-H460 lung) | growth (HOP-92 NSCLC) | growth (NCI-H522 lung) | growth (A549/ATCC NSCLC) | growth (COLO 205 colon) | growth (786-0 renal)
1 | O=C(C[C@@]1(O)C(=O)Nc2c(Cl)ccc(Cl)c21)c1ccc(C2CC2)cc1 | 37.5% | 46.4 | 53.1% | 34.2% | 6.3% (active) | 75.5% | 19.4% | 38.1% | 1.09% (active) | –
2 | Fc1ccc(Nc2nc3nonc3nc2Nc2ccc(F)cc2)cc1 | 2.78% (active) | 14.9 | 1.32% (active) | -5.63% (active) | 1.64% (active) | -30.5% (active) | -23.9% (active) | 6.26% (active) | -80.2% (active) | –
3 | Clc1ccc2c(NCCCN3CCN(c4nc(N5CCOCC5)nc5ccccc45)CC3)ccnc2c1 | 73.8% | 75.7 | 30% | 42.6% | 4.92% (active) | – | 13% | 24% | – | -36% (active)
4 | Cc1nc(Nc2ccc(NC(=S)Nc3ccccc3)cc2)nc2nc(SCc3ccccc3)[nH]c(=O)c12 | 101% | 82.6 | 173% | 95.2% | 107% | – | 40.5% | 57.9% | 126% | 99.1%
5 | CS(=O)(=O)c1ccc(-c2nc3cc(Cl)ccc3n2CC(=O)N/N=C/c2ccc(Cl)cc2)cc1 | 60.3% | 84.8 | 70.4% | 56.4% | 48.7% | – | 46% | 68.5% | – | 16.1%
6 | O=c1cc(-c2ccc(OCc3ccccc3)cc2)oc2c(I)c(OCc3ccccc3)cc(OCc3ccccc3)c12 | 103% | 90 | 96.6% | 125% | 99.2% | – | 91.5% | 96.4% | – | 96.8%
7 | COc1cc2c(cc1OC)-c1ccc3cc4c(cc3c1N(CCCn1ccnc1)C2)OCO4 | 16.6% | 51.9 | 76.9% | 24.9% | 6.34% (active) | – | -19.1% (active) | 56.2% | – | 35.1%
8 | NC(=O)c1c(NC(=O)c2ccccn2)sc2c1CCC(=O)C2 | 17.2% | 70.7 | 94.3% | 81% | 71.2% | – | -13.5% (active) | 60.6% | – | 89.4%
9 | O=C1C(Cl)C(c2ccccc2Cl)N1n1cnnc1 (stereo not drawn) | 101% | 102 | 93.5% | 73.5% | 101% | – | 92.9% | 91.1% | – | 97.1%
10 | COc1c(C)cnc(CSc2nc(-c3ccc(C)cc3)cn2-c2ccc(Cl)cc2)c1C | 97% | 102 | 80.9% | 89.5% | 101% | – | 55.9% | 88.6% | 96% | 95.3%
11 | N[C@@H]1CCC[C@H]1NCCCCN1C(=O)c2cccc3cccc(c23)C1=O | 80.4% | 91.9 | 64.4% | 81.9% | 59.8% | – | 65.8% | 67.4% | – | 58%
12 | COc1cccc(/C=C2\COc3ccc(O)cc3C2=O)c1OC | 86.6% | 95.2 | 90.5% | 88.4% | 67.8% | – | 28.7% | 105% | 92.1% | 86.1%
13 | CCOC(=O)C1=C(C)NC(SCc2nnc(-c3ccc(Cl)cc3)o2)=NC1c1ccc(Cl)cc1Cl (stereo not drawn) | 66% | 79 | 78.9% | 82.5% | 59.2% | – | 50.2% | 53.5% | – | 65.2%
14 | CNC=O | 85.7% | 102 | 97.5% | 107% | 101% | – | 94.9% | 88.8% | 97.7% | 102%
15 | CC(=O)C(C(C)=O)c1nc2sc3cc(Cl)ccc3n2c(=N)c1C#N | 81.4% | 75.1 | 87.3% | 81.9% | 95.2% | – | 83% | 98.7% | – | 98.3%
16 | O=C(NCOC(O)C(Cl)(Cl)Cl)NCOC(O)C(Cl)(Cl)Cl (stereo not drawn) | 102% | 95.7 | 91.7% | 91.6% | 112% | – | 82.8% | 97.5% | – | 99.2%

Row | Structure (SMILES) | growth (NCI-H23 lung) | growth (NCI-H226 lung) [%] | growth (NCI-H322M lung) | growth (HOP-62 NSCLC) | growth (NCI-H460 lung) | growth (HOP-92 NSCLC) | growth (NCI-H522 lung) | growth (A549/ATCC NSCLC) | growth (COLO 205 colon) | growth (786-0 renal)
17 | COc1cc(/C=C/C(=O)c2cccc(-n3cc(-c4ccccc4)[nH]c3=O)c2)cc(OC)c1OC | -27.4% (active) | 24.9 | 33% | 7.01% (active) | -68.5% (active) | – | -64.5% (active) | 27.1% | – | -63.4% (active)
18 | C[C@@H]1C(=O)N(C[C@H](Cc2ccccc2)NC(=O)OCc2ccccc2)[C@]1(Cc1ccccc1)C(=O)OC(C)(C)C | 71.8% | 62.2 | 86.7% | 80.2% | 66.6% | – | 45% | 47.2% | 62% | –
19 | Cc1csc(NC(=O)c2sc3nc(-c4cccs4)ccc3c2N)n1 | 94.2% | 96.9 | 102% | – | 99.3% | – | 82.3% | 94.7% | 103% | –
20 | Cc1nn(Cc2ccccc2)cc1C(=O)Nc1sc2c(c1C(N)=O)CCC(=O)C2 | 12.6% | 71.9 | 96.2% | – | 86% | 31.2% | -3.17% (active) | 84.7% | – | 70.1%
21 | CCCCCCNc1cc(C)nc2ccc(OC)cc12 | 52.7% | 61.5 | 67.2% | – | 61.6% | 39.3% | 63.9% | 64.3% | – | 68.9%
22 | Cc1cc(Cc2cc(C)cc(C(C)(C)C)c2O)c(O)c(C(C)(C)C)c1 | 23.3% | 58.3 | 75.7% | – | 8.85% (active) | 18.5% | 29.9% | 27.3% | – | 57%
23 | CN(C)c1ccc(/C=C/c2c(F)cccc2F)cc1 | 83.9% | 94.1 | 92.7% | – | 107% | 81% | 76.4% | 82.6% | – | 105%
24 | Nc1nc(I)c2ncn(C3OC(CO)C(O)C3O)c2n1 (stereo not drawn) | 112% | 91.6 | 105% | – | 110% | 223% | 88.9% | 103% | – | 103%
25 | O=C1c2ccccc2C2(c3ccc(O)cc3)c3ccccc3Oc3cccc1c32 (stereo not drawn) | 33.4% | 85.9 | 32.5% | – | 11.3% | 29.9% | 48.6% | 29% | – | 40.6%
26 | O=C(Oc1ccc([N+](=O)[O-])cc1)c1ccc(CBr)cc1 | 98.5% | 106 | 100% | – | 100% | 88.5% | -21.2% (active) | 97.9% | – | 108%
27 | Nc1ccc(S(=O)(=O)Nc2ccsc2-c2nc(-c3ccccc3)no2)cc1 | 83.5% | 84.5 | 83.3% | – | 40.1% | 62.2% | 30.2% | 42.7% | – | 86%
28 | CCNCCNc1cc(-c2ccc(F)cc2)c(C#N)c2nc3ccccc3n12 | 77.8% | 93.1 | 66.3% | – | 3.07% (active) | 52.1% | 64.3% | 46% | – | 57.9%
29 | Cc1cc(-c2ccc(N(C)C)cc2)c2sc(=O)[nH]c2n1 | 82.6% | 64.6 | 78.1% | – | 65.2% | 85.5% | 56.5% | 66% | – | 77.2%
30 | COc1ccc(-c2nc3sc4c(c3c(=O)[nH]2)CCCC4)c2ccccc12 | 32.6% | 50.8 | 37.6% | 10.4% | 0.61% (active) | – | 1.5% (active) | 15.8% | -32.9% (active) | 10.6%
31 | O=C(/C=C/c1ccccc1)c1ccc2ccccc2c1 | 92.1% | 98.5 | 99.8% | – | 110% | 94.6% | -3.88% (active) | 96.3% | 38.3% | 90.8%
32 | COc1cc2c(c(OC)c1OC)C(=O)/C(=C/c1cc(C)c(O)c(C)c1)S2 | 36.9% | 34.3 | 40.8% | – | 12.7% | 54.6% | 14.6% | 44.4% | – | 42.6%

Source: PubChem BioAssay (NCI)
